Results as given in PubChem BioAssay (Tox21).
Results filed as inconclusive are left out. A call without a number means that no potency is given here. A number with no mark means an inactive call. Activity calls are given as the source filed them. Calls come from the whole dose curve; as a rule, active = well fitted cell-killing curve with a large enough effect in the repeat runs; inconclusive = weak or mixed curves, or effect the other way; inactive = no such curve, though single readings can be large or run the other way.

Assay: qHTS assay to identify small molecule agonists of the estrogen receptor alpha (ER-alpha) signaling pathway in the presence of an antagonist - cell viability counter screen (AID 1259386);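 note: cells exposed to compounds for 22 h at 37 °C before the viability read; nearly all actives have a fitted effect of over 30% in size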
Settings: VM7Luc4E2 viability, CellTiter-Fluor fluorescence, 22 h; series mostly up to 92.4 µM
Text: National Center for Advancing Translational Sciences [NCATS]
NIH Chemical Genomics Center [NCGC]
U.S. Environmental Protection Agency [EPA]
National Institutes of Environmental Health Sciences [NIEHS]
National Toxicology Program [NTP]
U.S. Food and Drug Administration [FDA]
Estrogen receptor (ER), a member of nuclear hormone receptor plays an important role in development, metabolic homeostasis and reproduction. Two subtypes of ER, ER-alpha and ER-beta, have similar expression patterns with some uniqueness in both types. Endocrine disrupting chemicals (EDCs) and their interactions with steroid hormone receptors like ER causes disruption of normal endocrine function. Therefore, it is important to understand the effect of environmental chemicals in ER signaling pathway. For identifying ER agonists, VM7Luc4E2 cell line has been used in the current assay.
VM7Luc4E2 cell line (provided by Denison MS, University of California) endogenously expresses full-length ER-alpha and is stably transfected with a plasmid containing four estrogen responsive elements (ERE) upstream of a luciferase reporter gene. This current screening for measuring luciferase reporter gene activity using VM7Luc4E2 cells against Tox21 10K library collection is a confirmation study on agonist mode screening in presence of ER-antagonist (ICI-182,780) at 10.0nM final concentration. The cytotoxicity of the compounds was tested in parallel by measuring the cell viability using CellTiter-Fluor assay system (Promega, Madison, WI) in the same wells.
Tox21 Assay Protocol Summary:
VM7Luc4E2 cells were cultured in phenol red free assay medium containing 10% charcoal stripped FBS for 5 days prior to the assay. The cells were dispensed at 4,000 cells in 4uL of assay medium per well into white wall/solid-bottom 1536-well plates (Corning Life Sciences, Corning, NY) using a Multidrop Combi (Thermo Fisher Scientific Inc., Waltham, MA) dispenser. After the assay plates were incubated at 37C and 5% CO2 for 24hr, 1uL of 10.0nM (final concentration) ICI-182,780 or assay buffer was added using two separate tips of Flying Reagent Dispenser (FRD, Aurora Discovery, San Diego, CA). Then 23nL of compounds dissolved in DMSO at 15 concentrations and positive controls or DMSO only was transferred to the assay plates by a Pintool station (Wako, San Diego, CA). The assay plates were incubated at 37C and 5% CO2 for 22hr. After 21hr incubation at 37C, 1uL/well CellTiter-Fluor reagent (Promega Corporation, Madison, WI) was added to each well using FRD and after 1hr incubation at 37C and 5% CO2, the fluorescence signal was measured on ViewLux plate reader (PerkinElmer, Shelton, CT).
Potency is the fitted concentration of half-maximal effect.

Row | SMILES | Potency | activity change, negative = cytotoxicity
1 | CNc1ccc([N+](=O)[O-])cc1 | 34.4 µM (active) | –
2 | C#C[C@]1(O)CC[C@H]2[C@@H]3[C@H](C)CC4=C(CCC(=O)C4)[C@H]3CC[C@@]21C | inactive | –
3 | OC[C@@H](O)[C@@H](O)CO | inactive | –
4 | O=[N+]([O-])c1ccc(F)c(Cl)c1 | inactive | –
5 | O=C1NC(=O)[C@@H]2CC=CC[C@H]12 | inactive | –
6 | CCCC(=O)OC(C)(C)Cc1ccccc1 | inactive | –
7 | CCCCNS(=O)(=O)c1ccc(C)cc1 | inactive | –
8 | O=C1OC2(c3ccc(O)cc3Oc3cc(O)ccc32)c2ccc(N=C=S)cc21 | inactive | –
9 | S=c1nccc[nH]1 | inactive | –
10 | CCOC(=O)Cn1cccc1-c1nc(-c2ccc(OC)cc2)c(-c2ccc(OC)cc2)s1 | inactive | –
11 | C=Cc1ccccc1C=C | inactive | –
12 | CC(CCc1ccccc1)NCC(O)c1ccc(O)c(C(N)=O)c1 (stereo not given) | 27.3 µM (active) | –
13 | CCC(C)[O-].CCC(C)[O-].CCOC(=O)/C=C(/C)[O-].[Al+3] | inactive | –
14 | CN(C)CCN1CCN(c2cccc(Cl)c2)C1=O | inactive | –
15 | CC1(C)[C@@H](O)CC[C@]2(C)[C@H]3C(=O)C=C4[C@@H]5C[C@@](C)(C(=O)O)CC[C@]5(C)CC[C@@]4(C)[C@]3(C)CC[C@@H]12 | inactive | –
16 | Cl[Si](Cl)(c1ccccc1)c1ccccc1 | inactive | –
17 | C=CCn1c(=O)n(CC=C)c(=O)n(CC=C)c1=O | inactive | –
18 | C#CC1(O)CC[C@H]2[C@@H]3CCC4=CCCC[C@@H]4[C@H]3CC[C@@]21C (stereo not given in full) | inactive | –
19 | CCCC(=O)OCCc1ccccc1 | inactive | –
20 | CCOc1ccc2ccccc2c1C(=O)N[C@@H]1C(=O)N2[C@@H]1SC(C)(C)[C@@H]2C(=O)O | inactive | –

Row | SMILES | Potency | activity change, negative = cytotoxicity
21 | CC(C)CCOC(=O)/C=C/c1ccccc1 | inactive | –
22 | CCCCCCCCCCCCOCCOCCOCCOCCOCCOCCOCCOCCOCCO | 23.7 µM (active) | –
23 | CCCCCCCCCCCCOC(=O)c1ccc(O)cc1 | inactive | –
24 | COC(=O)C1=C(C)NC(C)=C(C(=O)OCCN2CCN(C(c3ccccc3)c3ccccc3)CC2)C1c1cccc([N+](=O)[O-])c1 (stereo not given) | inactive | –
25 | CCC(=O)C(=O)CC | inactive | –
26 | Cc1c(F)c(N2CCNC(C)C2)cc2c1c(=O)c(C(=O)O)cn2C1CC1 (stereo not given) | inactive | –
27 | CCCC[P+](C)(CCCC)CCCC | inactive | –
28 | Cc1c(C)c2c(c(C)c1O)CC[C@@](C)(CCC[C@H](C)CCC[C@H](C)CCCC(C)C)O2 | inactive | –
29 | COc1ccc2cc1Oc1ccc(cc1)C[C@H]1c3c(cc4c(c3Oc3cc5c(cc3OC)CCN(C)[C@@H]5C2)OCO4)CCN1C | 13.3 µM (active) | –
30 | CC(C)(C)C1CCC(=O)CC1 | inactive | –
31 | O=C(O)c1cc(=O)c2ccccc2o1 | inactive | –
32 | C[C@H]1NCc2cc(-c3ccc4c(=O)c(C(=O)O)cn(C5CC5)c4c3OC(F)F)ccc21 | – | 1.35% [at 19 µM]
33 | CCCCCCCCCCCCCCCC[N+](C)(C)CC | inactive | –
34 | CC(N=C(NC#N)Nc1ccncc1)C(C)(C)C (stereo not given) | inactive | –
35 | Cc1cc(C)c(/C=C2\C(=O)Nc3ccccc32)[nH]1 | 7.5 µM (active) | –
36 | CC(C)(C)NSc1nc2ccccc2s1 | inactive | –
37 | Cc1c(C)c2c(c(C)c1OC(=O)c1cccnc1)CC[C@@](C)(CCC[C@H](C)CCC[C@H](C)CCCC(C)C)O2 | inactive | –
38 | C=CC(C)(CCC=C(C)C)OC=O (stereo not given) | inactive | –
39 | CCN(CC)c1ccc2c(-c3ccc(S(=O)(=O)O)cc3S(=O)(=O)[O-])c3ccc(=[N+](CC)CC)cc-3oc2c1 | 7.07 µM (active) | –
40 | OC12N=C(c3ccccc3)SC1Cc1cc(Cl)ccc12 (stereo not given) | inactive | –
